# Laboratory results taken from PubChem BioAssay (NCI).
# Compounds without any hit were thinned out: in the full panel of roughly 83,000, 20% have a hit.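 Single-concentration screen, 48 h exposure, 96-well plates. Endpoint: percent growth. Below 10 = active.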 Unmarked numbers belong to inactive results. Activity calls are given as the source filed them.
# Assays:
# Experiment in all cases: NCI-60 one-dose screen, 48 h (100 = growth as untreated, 0 = no growth, -100 = all killed)
# Conditions in all cases: 10 µM unless noted
# [1] = tested on: SR leukemia
# [2] = tested on: RPMI-8226 leukemia
# [3] = tested on: OVCAR-8 ovarian
# [4] = tested on: OVCAR-5 ovarian
# [5] = tested on: OVCAR-4 ovarian
# [6] = tested on: SK-OV-3 ovarian
# [7] = tested on: IGROV1 ovarian
# [8] = tested on: OVCAR-3 ovarian
# [9] = tested on: HS 578T breast
# [10] = tested on: NCI/ADR-RES ovarian
# [11] = tested on: T-47D breast
# [12] = tested on: BT-549 breast
# [13] = tested on: MDA-MB-435 melanoma
# [14] = tested on: SW-620 colon
# [15] = tested on: MCF7 breast
# [16] = tested on: HCT-116 colon
# [17] = tested on: HCC-2998 colon
# [18] = tested on: KM12 colon
SMILES,growth [1],growth [2],growth [3],growth [4],growth [5],growth [6],growth [7],growth [8],growth [9],growth [10],growth [11],growth [12],growth [13],growth [14],growth [15],growth [16],growth [17],growth [18]
COC(=O)c1c(C)nc(C)c2c1C(=O)C(Br)=C(NCCN1CCOCC1)C2=O,107%,93.7%,81.9%,118%,73.8%,138%,96.2%,13.2%,110%,103%,114%,101%,56.1%,92.1%,82.3%,67.4%,101%,96.9%
CC1(C)CC[C@]2(CO)CC[C@]3(C)[C@H](CC[C@@H]4[C@@]5(C)CC[C@H](O)C(C)(C)[C@@H]5CC[C@]43C)[C@H]2[C@H]1O,56.2%,100%,64.5%,114%,58.5%,92.3%,102%,74.7%,7.22% (active),80.8%,75.1%,96.2%,91.5%,84.9%,69.2%,42.8%,101%,65.2%
CC(C)n1cc(C2=C(c3cccc4ccccc34)C(=O)NC2=O)c2cc(Br)ccc21,25.8%,92.1%,72.7%,89.8%,64.9%,64%,69.9%,20.7%,45.8%,21.1%,90%,92.6%,61.6%,46.7%,76.1%,35.4%,52.1%,36.5%
O=C1/C(=C/c2cccc([N+](=O)[O-])c2)COc2ccc(O)c(O)c21,8.03% (active),-24.7% (active),5.45% (active),-48.8% (active),15.3%,68.9%,-21.6% (active),-83.6% (active),6.86% (active),9.52% (active),-16.8% (active),-3.03% (active),-33.4% (active),-31.4% (active),1.76% (active),-74.8% (active),-85.2% (active),-45.7% (active)
CN(C)c1ccc(/C=C/C2=[N+](C)c3ccccc3C2(C)C)cc1,6.36% (active),-20.3% (active),14.8%,35.6%,31.2%,4.03% (active),34.7%,10%,43.3%,77.8%,20.5%,17.2%,12.9%,37.7%,5.64% (active),15.7%,28%,7.96% (active)
CCN1CCN(c2nc(NNC(=O)c3ccc(OC)cc3)nc(N3CCN(C(c4ccccc4)c4ccccc4)CC3)n2)CC1,-8.03% (active),12.3%,63.1%,106%,49.1%,48.3%,72.3%,11.7%,46.2%,73.4%,43.4%,81.1%,18.3%,32.4%,15.9%,20.8%,21.3%,36.9%
COc1ccc(NC(=O)c2ccc(Cl)cc2Cl)cc1,98.2%,101%,98.6%,101%,78.7%,106%,106%,106%,96.8%,97.5%,94.5%,101%,88.3%,95%,93.8%,99.4%,105%,99.1%
Nc1ncc(-c2ccc3ncnc(N4CCc5ccc(Cl)cc54)c3c2)cn1,-10.6% (active),-35.6% (active),4.28% (active),7.02% (active),2.15% (active),-22.2% (active),-47.7% (active),3.17% (active),-24.5% (active),3.68% (active),-7.59% (active),-25% (active),7.35% (active),0.122% (active),10.6%,-30.6% (active),5.87% (active),6.87% (active)
COc1ccc(-c2ccc(-c3ccc(C(=N)N)nc3)s2)cc1,0.29% (active),-41.1% (active),-17.4% (active),-73.1% (active),-79.7% (active),89.2%,-84.3% (active),-87.1% (active),-47.5% (active),25.5%,-31.1% (active),84%,-95.8% (active),-65.7% (active),-65.5% (active),-60.4% (active),-44.9% (active),-73.7% (active)
Nc1ncc(-c2ccc3ncnc(N4CCc5cc(F)c(Cl)cc54)c3c2)cn1,36.5%,20.8%,45.4%,27%,54.6%,29.4%,9.49% (active),37.9%,13.2%,50.4%,8.79% (active),33.7%,55.8%,66.4%,24.3%,46.9%,61.5%,58%
COc1ccc(S(=O)(=O)N(C)c2oc(-c3ccc(Cl)cc3)nc2C#N)cc1,29.3%,69.7%,96%,94.6%,76.4%,91.2%,77.7%,82.2%,64.9%,58.6%,74.5%,74.7%,-3.32% (active),43.3%,52.5%,72%,76.2%,56.6%
CCN1C(=O)N(CC)C2C1NC(=S)N2/N=C/C=C/c1ccccc1 (stereo not drawn),7.76% (active),-8.74% (active),6.3% (active),59.6%,46.9%,20.4%,21%,-8.49% (active),13.6%,0.601% (active),46.5%,-10.3% (active),-42.1% (active),25.6%,13.8%,5.71% (active),19%,8.65% (active)
C=C(CNCCc1ccc(O)cc1)[C@@H]1CC[C@]2(CO)CC[C@]3(C)[C@H](CC[C@@H]4[C@@]5(C)CCC(N)C(C)(C)[C@@H]5CC[C@]43C)[C@@H]12 (stereo partly drawn),-43.9% (active),-46.5% (active),-56.8% (active),11.4%,-16.2% (active),-6.7% (active),-57.3% (active),-53.5% (active),-66% (active),60.4%,-65.7% (active),59.7%,-90.5% (active),-81.6% (active),-72.3% (active),-65.9% (active),-89.5% (active),-60.6% (active)
Cc1nc2cccc(NCc3ccc(C(=O)NO)cc3)c2c(=O)n1-c1ccccc1,14.8%,18.5%,3.81% (active),40%,62.2%,4.52% (active),20.4%,43.9%,56.8%,19.2%,17.5%,73.4%,27%,7.22% (active),67.1%,-32.6% (active),86.3%,29.8%
CC(=O)OCCOc1cc(Cl)c(Cl)cc1Cl,97.2%,93.3%,103%,90.6%,108%,107%,130%,118%,103%,105%,101%,91.7%,106%,104%,104%,102%,97.9%,103%
Nc1nc(N)c2c(n1)NC(c1cccc(Nc3ccnc4cc(C(F)(F)F)ccc34)c1)CC(c1ccc(Cl)cc1)=N2 (stereo not drawn),3.26% (active),-1.21% (active),62.4%,105%,60.1%,64.9%,52.9%,26.6%,62.1%,54.4%,73.7%,114%,-24.8% (active),25.6%,16.1%,15.1%,51.8%,21.3%
